# Only some compounds are listed: those with a hit (about 6.5% of all), similar ones and a draw of the others.
# HCMV antiviral = inhibitors of human cytomegalovirus | activity change, negative = inhibition, % at 57.5 µM | AID 1259415 | 410,000 compounds, 4.5% hits | HFF cells, HCMV-luciferase reporter, 72 h; stronger effect = lower value; in the data active means activity change below about -60%; inconclusive means no clear call, values can overlap the other calls; inactive means above about -39%
#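 Two-dose cell screen: HFF monolayers treated with compounds and infected with luciferase-expressing HCMV at 1 PFU/cell, 72 h at 37C, then lysed for luciferase measurement.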
# MARV entry inh = inhibitors of Marburg virus binding or cell entry. 300,000 compounds, 1.8% hits. Marburg virus pseudotyped entry inhibition, cell reporter. AID 540276. Potency, µM (doses to about 37.8 µM), without a hit: at the highest dose activity change, negative = inhibition, hits mostly inhibitors; calls by dose curve; tested in HEK293 cells; further: potency means the concentration at half of the fitted maximal effect
# FMDV inh = blocks foot and mouth disease virus; FMDV antiviral cell-based qHTS; Potency, µM (highest dose often 57.9 µM), without a hit: at the highest dose activity change, negative = inhibition, hits mostly inhibitors; 410,000 compounds, 1.2% hits; AID 1159524; calls by dose curve; tested in HEK293T cells; further: read-out not given here; potency means the concentration at half of the fitted maximal effect; nearly all actives have a fitted effect of over 45% in size
# LASV entry inh = Lassa virus entry inhibition | Lassa virus pseudotype entry inhibition, cell reporter | Potency, µM (titrated, usually from 37.9 µM), inactives show at the top dose activity change, negative = inhibition, usual class: inhibitors | 300,000 compounds, 1.2% hits | AID 540256; calls by dose curve; tested in HEK293 cells; further: potency means the concentration at half of the fitted maximal effect; nearly all actives have a fitted effect of over 50% in size
# VACV Venus inh = vaccinia inhibition (Venus reporter) | 330,000 compounds, 0.46% hits | Vaccinia virus Venus reporter expression, fluorescence | Potency, µM (titrated, usually from 36.5 µM), without a hit: at the top dose activity change, negative = inhibition, hits mostly inhibitors; calls by dose curve; tested in A549 cells; further: potency means the concentration at half of the fitted maximal effect; nearly all actives have a fitted effect of over 30% in size
# Vaccinia mCherry = inhibitors of vaccinia virus infection (mCherry reporter signal) | Vaccinia virus mCherry reporter infection, fluorescence | Potency, µM (highest dose often 36.5 µM), without a hit: at the top dose activity change, negative = inhibition, most hits filed as inhibitors | 310,000 compounds, 0.63% hits; calls by dose curve; tested in A549 cells; further: potency means the concentration at half of the fitted maximal effect; nearly all actives have a fitted effect of over 35% in size
# Starred values were filed as active, the others as inactive; i = inactive; ? = inconclusive; / = no result given; [ ] = dose if it differs, or a comment. On the % scale 0 is the no-effect control and ±100 the full control effect.
SMILES,HCMV antiviral,MARV entry inh,FMDV inh,LASV entry inh,VACV Venus inh,Vaccinia mCherry
Cn1c(SCc2ccccc2)nnc1C1CCCN(Cc2cccc3ncccc23)C1 (stereo unspecified),/,/,-11.4%,/,-6.6%,-8.7%
CC(=O)[C@]12C[C@@H]3CCCN(C(=O)N[C@@H]1c1ccccc1)[C@@H]32,/,0.3%[14.2 µM],/,/,/,/
COc1cc(O)c(C(=O)c2ccccc2)cc1O,/,/,48.5%,/,-6.6%,?
C[C@@H]1CC[C@@]2(OC1)OC1CC3C4CC=C5CC(O)CCC5(C)C4CCC3(C)C1[C@@H]2C (stereo partly specified),/,/,-9.2%,/,/,/
Cc1ccc(C[n+]2cc(-c3ccc(Cl)cc3)n3c2CCC3)cc1,-60.6*,?,0.0%,?,-15.4%,i
Cc1ccc(NC(=O)Cn2c(O)c(N=NC(=O)c3cc4ccccc4cc3O)c3ccccc32)cc1,-101.3*,?,-28.4%,?,-14.0%,-20.1%
NC(=O)CC(NC(=O)c1ccccc1)c1ccc(NC2CCCCCCC2)c([N+](=O)[O-])c1 (stereo unspecified),-98.9*,/,?,/,-23.3%,-21.2%
CCn1c2ccccc2c2cc(/C=N/NC(=O)c3ccccc3)ccc21,-21.4,11.6µM*,-17.1%,?,/,/
O=c1c2ccccc2nc(/C=C/c2ccc(O)cc2)n1-c1ccccc1O,-38.5,/,-9.5%,/,/,/
COc1ccc(S(=O)(=O)N2CCOCC2)cc1NC(=O)c1cc2c(s1)CCCC2,-68.8*,?,23.2%,3.8%,-3.5%,-17.3%
COc1ccc(CSc2ccc(-c3nc4ccccn4c3NCc3ccccc3)cc2OC)cc1,-64.8*,/,?,/,-19.1%,-26.0%
CC(C)=CCc1c(-c2ccc(O)cc2O)oc2c3c(cc(O)c2c1=O)OC(C)(C)C=C3,/,/,?,/,-12.3%,1.1%
Cc1ccc(Cl)cc1N1CCN(C(=O)C2CCN(S(=O)(=O)c3c(C)nn(C)c3C)CC2)CC1,-36.5,?,31.6µM*,?,-24.5%,-8.7%
Cc1ccc(-c2nc3ccccc3[nH]2)cc1NC(=O)COc1ccccc1[N+](=O)[O-],-87.6*,-17.3%[46.1 µM],0.0%,?,-13.2%[7.34 µM],-20.6%[7.34 µM]
COc1ccc(N2CCN(C(=O)CN=C3NS(=O)(=O)C(c4ccc(C)cc4)=C3C)CC2)cc1,-60.9*,-9.8%,-25.3%,24.6%[14.3 µM],-30.0%,?
COc1ccc(NC(=O)C2(C)CCN2Cc2ccccc2OC(F)F)cc1OC (stereo unspecified),45.9,/,-28.6%,/,-0.3%,9.8%
Cc1ccc(-n2c(=O)c3sc4ccccc4c3n(CC(=O)NC3CCCC3)c2=O)cc1C,-71.1*,0.2%[46.1 µM],-11.1%,0.5%[46.1 µM],-27.0%,-24.0%
O=c1c2ccccc2c(-c2cccc(C(F)(F)F)c2)nn1-c1ccccc1,-3.7,?,-4.8%,?,-13.0%,-12.1%
CCC(C)[C@H]1CNC(=S)N1CCC12CC3CC(CC(C3)C1)C2 (stereo partly specified),-78.7*,/,12.7%,/,-19.2%,-0.9%
O=[N+]([O-])c1ccc(N2CCc3ccccc3C2)cc1,-102.2*,/,34.0%,/,/,/
O=S(=O)(c1ccc2c(c1)OCCO2)N1CCN(c2nc(-c3ccccc3)nc3ccccc23)CC1,/,/,/,/,-7.7%,-7.9%
O=C(C[n+]1cccc(Br)c1)c1ccc(F)cc1,/,/,/,/,-5.1%,-10.4%
C/C(=N\NC(=O)CCC(=O)O)c1c(-c2ccccc2)c2cc(Br)ccc2[nH]c1=O,-29.1,/,-5.7%,/,-2.1%,-8.2%
COc1ccc(Nc2ncc(C(=O)N3CCN(c4cccc(Cl)c4)CC3)c3ccccc23)cc1,-13.6,?,?,-23.1%[46.1 µM],-19.2%,-16.9%
O=C(COC(=O)CNC(=O)c1ccco1)Nc1ccc(Cl)cn1,14.3,-0.8%,1.1%,-18.8%,6.3%,-0.7%
O=C(/C=C/Sc1ccccc1)c1ccccc1,-83.3*,?,/,0.5%,-5.3%,-10.1%
Cc1cc(NC(=O)c2ccc3c(c2)C(=O)N(C2CCCCC2)C3=O)no1,-13.4,-6.8%,-7.6%,-11.1%,-4.3%,/
S=C(NCCCc1ccccc1)Nc1ccccc1,-39.5,7.1%[46.1 µM],0.0%,-20.3%[46.1 µM],-14.5%,-13.4%
